Shiga toxin inh: Shiga toxin inhibition; Vero cells, Shiga toxin protein synthesis inhibition reporter; inhibition, % at 38.7 µM; actives 9.2% (n = 290,000); in the data active = inhibition mostly above about 28%, no sharp cut-off; inactive = mostly below about 43%; also: 0% is about no effect
Pf growth 96h: P. falciparum growth inhibition at 96 hours. Potency, µM (top dose mostly 28.7 µM), inactives show top-dose activity change, negative = inhibition, actives largely listed as inhibitors. actives 6.9% (n = 320,000). P. falciparum luciferase reporter growth, 96 h; also: potency is read from the fitted curve at half-maximal effect; % is scaled to controls: 0 for no effect and ±100 for the full control effect
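Delayed-death screen, second-generation endpoint: infected erythrocytes, 2% hematocrit, 0.05% parasitemia final; 96 hours at 37 C, 5% CO2; luciferase detection reagent; luminescence decrease equals reduced growth.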
Cycloheximide cs: counter-screen for Shiga toxin inhibitors: cycloheximide protein synthesis inhibition; AID 2314; max response, %; cell reporter, cycloheximide protein synthesis inhibition counterscreen; actives 12% (n = 300,000); in the data active = max response mostly above about 13%, no sharp cut-off; inactive = mostly below about 14%; also: read at 38.3 µM for the half of the compounds with a filed dose; 0% is about no effect
Marburg entry inh: Marburg virus entry inhibition; Marburg virus pseudotyped entry inhibition, cell reporter; Potency, µM (titrated, usually from 37.8 µM), inactives show at the top dose activity change, negative = inhibition, hits mostly inhibitors; actives 1.8% (n = 300,000); AID 540276; calls by dose curve; tested in HEK293 cells; also: potency is read from the fitted curve at half-maximal effect; % is scaled to controls: 0 for no effect and ±100 for the full control effect
LASV entry inh: inhibitors of Lassa virus binding or cell entry. Lassa virus pseudotype entry inhibition, cell reporter. Potency, µM (doses to about 37.9 µM), without a hit: at the top dose activity change, negative = inhibition, usual class: inhibitors. actives 1.2% (n = 300,000); calls by dose curve; tested in HEK293 cells; also: potency is read from the fitted curve at half-maximal effect; % is scaled to controls: 0 for no effect and ±100 for the full control effect; nearly all actives have a fitted effect of over 50% in size
Pf growth 48h: inhibits P. falciparum growth in the first generation, 48 h; P. falciparum luciferase growth in erythrocytes, 48 h; Potency, µM (series often up to 28.7 µM), without a hit: at the top dose activity change, negative = inhibition, usual class: inhibitors; actives 5.9% (n = 310,000); AID 504832; also: potency is read from the fitted curve at half-maximal effect; % is scaled to controls: 0 for no effect and ±100 for the full control effect
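A one-generation exposure of luciferase-tagged malaria parasites in RPMI 1640/Albumax erythrocyte culture, 37 C and 5% CO2. Inhibition is inferred from decreased luminescence after adding detection reagent.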
The depositor's hits bear a star; [ ] = remark or other dose. This is a sample that favours compounds with a hit; in the whole collection about 19% have one here. Unless noted, calls follow the shape of the dose curve; as a rule, active = well fitted inhibition curve with a large enough effect; inconclusive = small, poorly fitted or top-dose-only effect, or another doubt; inactive = no such curve, though single readings can be large or run the other way.

How did C=CS(=O)(=O)N[C@@H](CSSC[C@H](NS(=O)(=O)C=C)C(=O)OC)C(=O)OC do in these assays?
LASV entry inh: 8.3%[46.1 µM]

What do the screens show for `C/C(=N\NC(=O)CSCc1ccccc1Cl)c1cccc(NC(=O)c2ccccc2)c1`?
Shiga toxin inh: 13.0; Pf growth 96h: 27.6%; Cycloheximide cs: 0.4; Marburg entry inh: inconclusive; LASV entry inh: -16.5%; Pf growth 48h: inconclusive

How did COc1ccc(/C(N)=N/OC(=O)Cc2cccs2)cc1OC do in these assays?
Shiga toxin inh: 32.6*; Pf growth 96h: -0.3%; Cycloheximide cs: 27.4*; Marburg entry inh: inconclusive; LASV entry inh: -0.4%; Pf growth 48h: 68.0%

Results for Cc1cccc(C(=O)c2cnc3ccccc3c2-c2ccccc2)c1 ?
Shiga toxin inh: -9.0; Cycloheximide cs: 4.8; Marburg entry inh: inconclusive; LASV entry inh: -5.4%; Pf growth 48h: inconclusive

How did COc1ccccc1Nc1nc(Cl)nc(Nc2ccccc2OC)n1 do in these assays?
Shiga toxin inh: 5.6; Pf growth 96h: -26.3%; Cycloheximide cs: 6.2; Marburg entry inh: -29.1%[46.1 µM]; LASV entry inh: 0.7%; Pf growth 48h: -4.2%

Results for Cc1c(C(N)=O)sc2nc(-c3ccccc3)cn12 ?
Shiga toxin inh: 86.7*; Pf growth 96h: 10.4µM*; Cycloheximide cs: 36.4*; Marburg entry inh: 17.4%; LASV entry inh: 8.8%; Pf growth 48h: 97.5%

What do the screens show for `c1ccc(CN2CCN(c3nc(NCc4ccco4)c4ccccc4n3)CC2)cc1`?
Shiga toxin inh: -3.1; Cycloheximide cs: 4.8; Marburg entry inh: inconclusive; LASV entry inh: 12.6µM*; Pf growth 48h: inconclusive

What do the screens show for `CC1(C)Cc2c(C#N)c(SCC(=O)c3ccccc3)nc(N3CCOCC3)c2CS1`?
Shiga toxin inh: 6.0; Pf growth 96h: inconclusive; Cycloheximide cs: 3.7; Marburg entry inh: -28.8%; LASV entry inh: 17.8µM*; Pf growth 48h: 2.33µM*

What do the screens show for `COc1ccc(OC)c(C2CC(c3ccc(NS(C)(=O)=O)cc3)=NN2C(=O)c2ccccc2)c1` (configuration not stated)?
Shiga toxin inh: 41.2; Pf growth 96h: inconclusive; Cycloheximide cs: 10.5; Marburg entry inh: inconclusive; LASV entry inh: inconclusive; Pf growth 48h: inconclusive

How did O=C(CCc1ccccc1)Nc1cc(Cl)ccc1O do in these assays?
Shiga toxin inh: 31.5; Pf growth 96h: inconclusive; Cycloheximide cs: 11.0; Marburg entry inh: 7.9%; LASV entry inh: -0.1%; Pf growth 48h: 10.4µM*

What do the screens show for `COc1ccc(N2CCN(C(CNC(=O)c3cccs3)c3ccco3)CC2)cc1` (configuration not stated)?
Pf growth 96h: -0.6%; Marburg entry inh: inconclusive; LASV entry inh: 6.6%; Pf growth 48h: inconclusive

How did Nc1ccc([As](=O)(O)O)cc1 do in these assays?
Shiga toxin inh: -2.5; Pf growth 96h: 8.28µM*; Cycloheximide cs: -2.3; Marburg entry inh: 29.4%; LASV entry inh: -12.4%; Pf growth 48h: 15.1µM*

Results for Cc1cc(C)c(C)c(S(=O)(=O)NCc2ccc(C(=O)N3CCCCC3)cc2)c1C ?
Shiga toxin inh: 39.5; Pf growth 96h: 0.415µM*; Cycloheximide cs: 22.0*; Marburg entry inh: -25.3%; LASV entry inh: -14.5%; Pf growth 48h: 1.04µM*

How did c1cc2c(cc1CN1CCNCC1)OCO2 do in these assays?
Shiga toxin inh: 14.9; Pf growth 96h: 10.9%; Cycloheximide cs: 5.7; Pf growth 48h: 16.1%

What do the screens show for `Cc1ncc(CN2CCN(C(C)C)C(CCO)C2)s1` (configuration not stated)?
Shiga toxin inh: -8.9; Pf growth 96h: -23.9%; Cycloheximide cs: -1.5; Marburg entry inh: 14.2%[46.1 µM]; LASV entry inh: 9.3%[46.1 µM]; Pf growth 48h: 29.6%

What do the screens show for `CC(=O)O[C@]1(C(C)=O)CC[C@H]2[C@@H]3C=CC4=CC(=O)C=C[C@]4(C)[C@H]3CC[C@@]21C`?
Shiga toxin inh: -2.0; Pf growth 96h: 4.65µM*; Cycloheximide cs: -2.3; Marburg entry inh: inconclusive; LASV entry inh: inconclusive; Pf growth 48h: 11.7µM*

What do the screens show for `Cc1ccccc1/C=N\NC(=O)c1ccc(Cn2cccn2)o1`?
Shiga toxin inh: 31.8; Pf growth 96h: 41.0%; Cycloheximide cs: 4.6; Marburg entry inh: 22.7%; LASV entry inh: inconclusive; Pf growth 48h: 28.5%

How did CN1C(=O)/C(=C/c2ccccc2Cl)Sc2ccc(C(=O)N3CCCC3)cc21 do in these assays?
Shiga toxin inh: 3.3; Pf growth 96h: 40.5%; Cycloheximide cs: 22.4*; Pf growth 48h: inconclusive

Results for COc1ccc(-c2noc(CC(=O)Nc3ccc(Br)cc3C)n2)cc1 ?
LASV entry inh: -0.9%[46.1 µM]

What do the screens show for `CCCC(=O)NC(c1ccc2c(c1)OCO2)c1cc(Cl)c2cccnc2c1O` (configuration not stated)?
Shiga toxin inh: -4.7; Pf growth 96h: -2.2%; Cycloheximide cs: 1.6; Marburg entry inh: inconclusive; LASV entry inh: inconclusive; Pf growth 48h: inconclusive

Results for COc1cc(NC(=O)C2CCCN(S(=O)(=O)c3cnc[nH]3)C2)cc(OC)c1 (configuration not stated) ?
Shiga toxin inh: -10.1; Pf growth 96h: -12.3%; Cycloheximide cs: -4.5

What do the screens show for `Cc1cccc(C2c3[nH]c4ccccc4c3CCN2C(=O)c2cn(C)c3ccccc3c2=O)n1` (configuration not stated)?
Shiga toxin inh: -3.6; Pf growth 96h: inconclusive; Cycloheximide cs: -2.2; Marburg entry inh: -20.3%; LASV entry inh: -8.5%; Pf growth 48h: inconclusive

How did CN(C)S(=O)(=O)c1ccc(Cl)c(NC(=O)CSc2nnnn2-c2ccc(O)cc2)c1 do in these assays?
Shiga toxin inh: 3.7; Pf growth 96h: -17.3%; Cycloheximide cs: -1.7; Marburg entry inh: 14.1%[46.1 µM]; Pf growth 48h: -21.5%

Results for CS(=O)(=O)N1CCC(C(=O)Nc2ccc(Cl)cc2)CC1 ?
Shiga toxin inh: -12.3; Pf growth 96h: 3.9%; Cycloheximide cs: -1.6; Pf growth 48h: inconclusive

How did C/C(=N/OC(=O)c1ccccc1Br)c1ccc(C)cc1 do in these assays?
Shiga toxin inh: 138.8*; Pf growth 96h: -25.1%; Cycloheximide cs: 66.2*; Marburg entry inh: inconclusive; LASV entry inh: 11.3%; Pf growth 48h: 52.0%

Results for COc1ccccc1C(c1nnnn1Cc1ccccc1)N1CCN(c2nc3ccccc3s2)CC1 (configuration not stated) ?
Shiga toxin inh: 17.4; Pf growth 96h: -5.2%[5.75 µM]; Cycloheximide cs: -4.0; Marburg entry inh: inconclusive; LASV entry inh: inconclusive; Pf growth 48h: 3.29µM*

What do the screens show for `COc1nnc(-c2ccc(C)c(S(=O)(=O)NCC3CCCO3)c2)c2ccccc12` (configuration not stated)?
Shiga toxin inh: 10.7; Pf growth 96h: -5.0%; Cycloheximide cs: -4.6; Marburg entry inh: 2.7%[46.1 µM]; LASV entry inh: inconclusive; Pf growth 48h: inconclusive

Results for COc1ccc(N=Cc2oc3ccc4ccccc4c3c2O)cc1 ?
Shiga toxin inh: 71.5*; Pf growth 96h: 154.0%; Cycloheximide cs: 50.0*; Marburg entry inh: -4.3%[46.1 µM]; LASV entry inh: 8.5%[46.1 µM]; Pf growth 48h: 160.3%

Results for O=c1c2ccccc2nnn1Cc1ccc(Br)cc1 ?
Shiga toxin inh: 25.6; Pf growth 96h: 2.5%; Cycloheximide cs: 10.9; Marburg entry inh: inconclusive; LASV entry inh: 1.2%[46.1 µM]; Pf growth 48h: -17.5%

Results for Cc1cc(SCC(=O)Nc2cccc(S(=O)(=O)NC3=NCCCCC3)c2)nc2ccccc12 ?
Shiga toxin inh: 15.3; Pf growth 96h: inconclusive; Cycloheximide cs: 2.3; Pf growth 48h: inconclusive

Compound activity as filed in PubChem.
